Source: PubChem
CHX counter: affects cycloheximide protein synthesis inhibition readout, counter-screen. cell reporter, cycloheximide protein synthesis inhibition counterscreen. max response, %. actives 12% (n = 300,000); in the data active = max response mostly above about 13%, no sharp cut-off; inactive = mostly below about 14%; note: read at 38.3 µM for the half of the compounds with a filed dose; 0% is about no effect
NS1 function inh: blocks influenza NS1 protein function | actives 0.4% (n = 270,000) | Potency, µM (titrated, usually from 46.1 µM), for inactives: at the highest dose activity, positive = more growth | AID 2326; calls by dose curve; note: potency is the fitted concentration of half-maximal effect; actives are rising curves; nearly all actives have a fitted effect of over 50% in size
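OD600 was taken as the measure of yeast growth restored by compound in an NS1-expressing S. cerevisiae strain. Cells had been washed out of glucose medium and diluted 1:100 into galactose -URA medium, pH 6.0.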
AmpC detergent: inhibitors of E. coli AmpC beta-lactamase with detergent. Potency, µM (series often up to 114 µM), without a hit: top-dose activity change, negative = inhibition, usual class: inhibitors. P00811. AID 485294. AmpC hydrolysis of nitrocefin, absorbance 480 nm, 0.01% Triton. actives 0.041% (n = 370,000);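 note: potency is the fitted concentration of half-maximal effect; 0% = no-compound wells and -100% = no-enzyme wells; nearly all actives have a fitted effect of over 25% in size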
Target sequence (P00811 whole entry, looked up): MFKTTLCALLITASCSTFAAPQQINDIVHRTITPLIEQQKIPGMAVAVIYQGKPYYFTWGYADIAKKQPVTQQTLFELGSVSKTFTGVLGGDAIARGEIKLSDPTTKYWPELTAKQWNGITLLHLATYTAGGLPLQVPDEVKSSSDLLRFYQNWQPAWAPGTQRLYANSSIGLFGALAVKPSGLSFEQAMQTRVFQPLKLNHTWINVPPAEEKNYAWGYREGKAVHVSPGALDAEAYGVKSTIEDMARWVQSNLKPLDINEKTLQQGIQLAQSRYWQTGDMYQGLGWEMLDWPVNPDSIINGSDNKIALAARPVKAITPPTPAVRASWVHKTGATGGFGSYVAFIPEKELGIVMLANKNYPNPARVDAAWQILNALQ
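20 mM phosphate pH 7.0 + 0.01% (detergent screen) or 0.0001% Triton X-100; 5.3 nM AmpC reagent; cpd preinc 15 min RT; nitrocefin (800 uM stock) to start; A480 q20 s × 4 min; Activity was normalised to no-enzyme and no-compound control wells.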
Shiga inhibitor: inhibitors of Shiga toxin in Vero cells. Vero cells, Shiga toxin protein synthesis inhibition reporter. inhibition, % at 38.7 µM. actives 9.2% (n = 290,000). AID 2315; in the data active = inhibition mostly above about 28%, no sharp cut-off; inactive = mostly below about 43%; note: 0% is about no effect
AmpC no deterg: inhibitors of E. coli AmpC beta-lactamase without detergent; Potency, µM (top dose mostly 57.1 µM), for inactives: at the top dose activity change, negative = inhibition, usual class: inhibitors; P00811; actives 0.52% (n = 330,000); AmpC nitrocefin hydrolysis, absorbance 480 nm, 0.0001% Triton;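 note: potency is the fitted concentration of half-maximal effect; plate controls were no compound for no effect and no enzyme for full effect; nearly all actives have a fitted effect of over 20% in size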
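20 mM phosphate pH 7.0 + 0.01% (detergent screen) or 0.0001% Triton X-100; 5.3 nM AmpC reagent; cpd preinc 15 min RT; nitrocefin (800 uM stock) to start; A480 q20 s × 4 min; Activity was normalised to no-enzyme and no-compound control wells.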
Active calls of the source: *; i = inactive; ? = inconclusive; · = not tested or not shown; + = active, no number; [ ] = remark or other dose. The sample as a whole holds a higher share of hits than the screen did. Unless noted, calls come from the whole dose curve; as a rule, active = well fitted curve in the direction sought with a large enough effect; inconclusive = small, poorly fitted or top-dose-only effect, or another doubt; inactive = no such curve, though single readings can be large; an effect the other way counts as inactive or inconclusive.

SMILES	CHX counter	NS1 function inh	AmpC detergent	Shiga inhibitor	AmpC no deterg
c1ccc2c(c1)Cn1nnnc1-2	-3	10%	?	-13	-1%
COC(=O)c1nnn(CC(=O)Nc2cccc(OC)c2)c1C(=O)OC	3	?	0%	-2	16%
C1=C(c2ccccc2)Nc2ccccc2N=C1c1ccccc1	14	-28%	?	36*	-16%
COc1ccc(C2c3[nH]c4ccccc4c3CCN2C(=O)c2cc3ncccn3n2)c(F)c1 (configuration not stated)	10	2%	-4%	28	99%
CC(C)OC(=O)c1ccc(NC(=O)c2ccccc2)cc1	66*	-45%	?	69*	-22%
CCSc1nc2ccccc2[nH]1	4	-64%	0%	8	-5%
Cc1ccccc1Nc1nnc(SCC(=O)NC(=O)Nc2ccc3c(c2)OCCO3)s1	62*	15%	3%	50*	-31%
O=C(Nc1ccccc1)C1C2/C=C\CCCCC21 (configuration not stated)	19*	0%	0%	43*	0%[2.29 µM]
O=S(=O)(/C=C/c1ccccc1)Oc1ccccc1	28*	-7%	3%	21	-20%
Cc1cc(C)n2nc(C(=O)Nc3ccc4c(c3)OCO4)cc2n1	34*	-7%	?	70*	-14%
CCOC(=O)c1cnc(SCc2ccccc2)nc1N	47*	-13%	-8%	109*	-27%
Cc1cc(N=Nc2ccc(C)c(N=Nc3cc(C)c(N)cc3N)c2)c(N)cc1N	62*	5%	-8%	76*	21%
O=C(c1ccco1)N(Cc1cccs1)c1ccc(F)cc1	·	·	-2%	·	·
O=C(/C=C/c1ccco1)Nc1cccnc1	21*	5%	1%	47	11%
Oc1ccc(Nc2nc(-c3ccccc3F)nc3ccccc23)cc1	-1	1%	4%	-4	-31%
CSc1ncccc1C(=O)OCc1ccccc1	31*	-14%	-9%	87*	-31%
Cc1cccc2c1cnn2C(=O)Nc1ccc(Br)cc1F	7	-5%	3%	22	-8%
O=S(=O)(Nc1ccc(-c2ccc(N3CCCC3)nn2)cc1)c1ccccc1Cl	·	·	3%	·	·
CCOc1ccc(NC(=O)CN(C)C(=O)/C=C/c2ccco2)cc1OCC	·	·	0%	·	-10%
O=C(NCCc1ccccc1)C1CCC(CNc2nc(=S)[nH]c3ccccc23)CC1 (configuration not stated)	6	-4%	3%	22	-25%
CCN(CC)c1ccc(C(=O)NNC(=O)CNC(=O)c2ccco2)cc1	·	·	?	·	-16%
COc1ccc(Cc2nc3ccccc3[nH]2)cc1OC	1	-1%	5%	-6	-13%
COc1ccc(C(=O)COC(=O)c2ccc(NC(=O)c3ccccc3)cc2)cc1	1	-5%	3%	3	-5%
Cc1ccc(C(=O)N/N=C(\CC(C)C)c2ccccc2)cc1	44*	11%	-1%	71*	-11%
Cc1ccc(Nc2nnc(-c3ccncc3)s2)c(Br)c1	27*	-40%	8%	26	6%
SMILES	CHX counter	NS1 function inh	AmpC detergent	Shiga inhibitor	AmpC no deterg
Cc1ccc(N(CC(=O)NC2CCCC2)C(=O)CCC(=O)Nc2ccccn2)cc1C	11	1%	0%	7	0%
N#Cc1cccc(S(=O)(=O)NCC(=O)NCc2ccc3c(c2)OCO3)c1	·	·	-2%	·	-26%
O=C(NN=Cc1ccc(OC(F)F)cc1)c1ccc(NS(=O)(=O)c2cccs2)cc1	·	·	·	·	-42%
Cc1cc(C)cc(Nc2ccc(C(=O)O)cc2N)c1	52*	24%	-5%	48*	-26%
COc1ccc(C2OC(=O)CC2C(=O)NCc2ccc(Cl)cc2)cc1OC (configuration not stated)	34*	·	-4%	85*	1%
C=CCn1c(COc2cccc(C)c2)nnc1SCn1nnc2ccccc2c1=O	14*	-5%	-2%	29	9%
Cc1cc(C)c(Cn2c3ccccc3c3cnn(CC(=O)NCCCc4ccccc4)c(=O)c32)c(C)c1	·	·	11%	·	·
C[C@@]12C(=O)Nc3cc(F)c(F)cc3C(=O)N1[C@H]1c3cc(Cl)ccc3OC[C@@H]1[C@@H]2c1ccccc1	·	·	·	·	-22%
O=C1CCN(CCc2ccccc2)CCN1C(CSc1ccc(Br)cc1)c1ccccc1 (configuration not stated)	33*	·	·	41	·
[O-]/C(=C(\C(=S)Nc1ccccc1F)[n+]1ccccc1)c1ccc(-c2ccccc2)cc1	18*	0%	-4%	94	-41%
COc1ccc(C(=O)OCC(=O)c2ccc(C3CCCCC3)cc2)cc1	13*	6%	1%	7	-25%
CCCCN(C)CC(O)Cn1cc(/C=C/C(=O)c2ccc(OC)c(OC)c2)c2ccccc21 (configuration not stated)	·	·	12%	·	·
O=c1c(NCc2ccccc2Cl)nccn1-c1ccccc1	·	·	0%	·	·
C/C(=N/Nc1nc(-c2ccc(Cl)cc2)cs1)c1cccs1	14	3%	-7%	47	-27%
Clc1cccc(/C(Cc2nc3ccccc3[nH]2)=N\Nc2ccccc2)c1	54*	23%	5%	55*	-35%
O=C(Nc1ccc(-c2cn3ccccc3n2)cc1)c1cccs1	33*	·	-7%	54*	28µM*
Cc1ccnc(N=Cc2nc(-c3ccccc3Br)oc2O)c1	27*	·	-7%	118*	-27%
Cc1ccc(C(=O)c2coc3c2C(=O)C(=O)c2ccccc2-3)cc1	32*	-16%	2%	42*	-39%
COc1ccc(C(=O)C(C)OC(=O)CCN2C(=O)C3CC=CCC3C2=O)cc1 (configuration not stated)	·	·	-17%	·	14%
c1cncc(Nc2nc(-c3ccncc3)cs2)c1	1	-6%	?	-5	-37%
O=C(Nc1ccccc1C(F)(F)F)N1CCC(CN2CCc3ccccc3C2)CC1	·	·	12%	·	·
COc1cccc(-c2cc(C(=O)N3CCc4ccccc4C3)[nH]n2)c1	26*	-7%	-1%	38*	-24%
Cc1ccc(-c2oc3ccccc3c(=O)c2O)cc1	14*	-2%	?	9	-10%
O=C(/C=C/c1ccc(Cl)cc1)N1CCN(c2c(Cl)cccc2[N+](=O)[O-])CC1	-5	28%	-1%	20	-27%
CCc1ccc(NC(=O)C2=CC(c3cccs3)=NS(=O)(=O)N2C)cc1	1	12%	-10%	18	18µM*
CNC(=S)NNC(=O)c1ccc(C(C)(C)C)cc1	17*	-2%	-4%	26	-8%
Cc1ccc(-n2c(C(C)C)nc3oc4ccccc4c(=O)c3c2=O)cc1	29*	-60%	-5%	63*	-10%
